# Laboratory results published in PubChem BioAssay (NCI).
# Several values for one entry are separate records, joined by “and”; a condition that tells them apart may be missing. Equal entries are not always repeated. This is part of a sample that, as a whole, favours compounds with a hit. Of some 83,000 tested, about 20% had one in any assay.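 Each cell line was grown in a 96-well plate and treated with one concentration of compound for 48 hours. Values below 10 were considered active.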 Activity calls are given as the source filed them.
# System: OVCAR-8 ovarian
# Assay: NCI-60 one-dose screen, 48 h (100 = growth as untreated, 0 = no growth, -100 = all killed)
# Conditions: 10 µM
row,Compound,growth
1,Cc1cc(C)c(N2C(=O)CC(Sc3ccccc3N)C2=O)c(C)c1 (centres undefined),91.1% (inactive)
2,COc1cc(N)ccc1Nc1c2ccccc2nc2ccccc12,66.1% (inactive)
3,O=[N+]([O-])c1cc(S(=O)(=O)Nc2ccccc2)ccc1Cl,91.5% (inactive)
4,CCOC(=O)[C@]1(Br)CC[C@@]1(Br)C(=O)OCC,95.6% (inactive)
5,N#C/C(=C/N1C(=O)/C(=C/c2ccc([N+](=O)[O-])cc2)SC1=S)c1nc2ccccc2s1,88.4% (inactive)
6,Cn1ncc2cc3c(Nc4ccc(Cl)cc4)cccc3nc21,89.8% (inactive)
7,S=P(N1CC1)(N1CC1)N1CC1,110% (inactive) and 80.7% (inactive)
8,O=C1c2cccc3cc([N+](=O)[O-])cc(c23)C(=O)N1CCN1CCCC1,9.55% (active)
9,N#CC(=C1C=CC(=NO)C=C1)c1ccccc1,2.63% (active)
10,Cc1cc(N=C2C=CC(=[N+](C)C)C=C2)c(N)cc1N,92.8% (inactive)
11,CN(C)CCNc1cccc2sc3ccc(O)cc3c(=O)c12,36% (inactive)
12,O=C(NC(=S)Nc1ccccn1)c1ccccc1,103% (inactive)
13,Cn1c2nc3ccccc3c-2nc2ccccc21,93% (inactive) and 88.6% (inactive)
14,CCC(C)(c1ccc(O)c(C)c1)c1ccc(O)c(C)c1,103% (inactive)
15,O=Nc1ccc(Nc2ccccc2)cc1,66.4% (inactive)
16,O=c1[nH]cc(/C=N\Nc2ccccc2)c(=O)[nH]1,46.7% (inactive)
17,CN(C)c1ccc(/C=C/c2ccnc3ccccc23)cc1N,75.3% (inactive)
18,COc1cccc(C(c2cc3c(cc2O)OCO3)N2CCOCC2)c1OC (centres undefined),99.2% (inactive)
19,O=C1C=CC(=O)N1c1ccc(N2C(=O)C=CC2=O)cc1,109% (inactive)
20,CC(=O)O[C@H]1C(=O)[C@@]2(C)[C@H]([C@H](OC(=O)c3ccccc3)[C@]3(O)C[C@H](OC(=O)[C@H](O)[C@@H](NC(=O)c4ccccc4)c4ccccc4)C(C)=C1C3(C)C)[C@]1(OC(C)=O)CO[C@@H]1C[C@@H]2O,18.4% (inactive)
21,CCC(=O)Oc1ccc(/C=N/NC(N)=S)nc1,23.5% (inactive)
22,COc1ccc(C(C#N)=C2C=CC(=NO)C=C2)cc1,80.3% (inactive)
23,CN(CC(=O)O)c1ccc(/C=C/c2ccnc3ccccc23)cc1,80% (inactive)

# System: OVCAR-5 ovarian
# Assay: as above
# Conditions: 10 µM
row,Compound,growth
1,Cc1cc(C)c(N2C(=O)CC(Sc3ccccc3N)C2=O)c(C)c1 (centres undefined),118% (inactive)
2,COc1cc(N)ccc1Nc1c2ccccc2nc2ccccc12,110% (inactive)
3,O=[N+]([O-])c1cc(S(=O)(=O)Nc2ccccc2)ccc1Cl,101% (inactive)
4,CCOC(=O)[C@]1(Br)CC[C@@]1(Br)C(=O)OCC,104% (inactive)
5,N#C/C(=C/N1C(=O)/C(=C/c2ccc([N+](=O)[O-])cc2)SC1=S)c1nc2ccccc2s1,90.3% (inactive)
6,Cn1ncc2cc3c(Nc4ccc(Cl)cc4)cccc3nc21,109% (inactive)
7,S=P(N1CC1)(N1CC1)N1CC1,108% (inactive) and 77.1% (inactive)
8,O=C1c2cccc3cc([N+](=O)[O-])cc(c23)C(=O)N1CCN1CCCC1,-1.73% (active)
9,N#CC(=C1C=CC(=NO)C=C1)c1ccccc1,-10.1% (active)
10,Cc1cc(N=C2C=CC(=[N+](C)C)C=C2)c(N)cc1N,95.6% (inactive)
11,CN(C)CCNc1cccc2sc3ccc(O)cc3c(=O)c12,78.8% (inactive)
12,O=C(NC(=S)Nc1ccccn1)c1ccccc1,89.1% (inactive)
13,Cn1c2nc3ccccc3c-2nc2ccccc21,103% (inactive) and 86.9% (inactive)
14,CCC(C)(c1ccc(O)c(C)c1)c1ccc(O)c(C)c1,101% (inactive)
15,O=Nc1ccc(Nc2ccccc2)cc1,103% (inactive)
16,O=c1[nH]cc(/C=N\Nc2ccccc2)c(=O)[nH]1,68.4% (inactive)
17,CN(C)c1ccc(/C=C/c2ccnc3ccccc23)cc1N,91.8% (inactive)
18,COc1cccc(C(c2cc3c(cc2O)OCO3)N2CCOCC2)c1OC (centres undefined),104% (inactive)
19,O=C1C=CC(=O)N1c1ccc(N2C(=O)C=CC2=O)cc1,97.7% (inactive)
20,CC(=O)O[C@H]1C(=O)[C@@]2(C)[C@H]([C@H](OC(=O)c3ccccc3)[C@]3(O)C[C@H](OC(=O)[C@H](O)[C@@H](NC(=O)c4ccccc4)c4ccccc4)C(C)=C1C3(C)C)[C@]1(OC(C)=O)CO[C@@H]1C[C@@H]2O,41.8% (inactive) and 13.7% (inactive)
21,CCC(=O)Oc1ccc(/C=N/NC(N)=S)nc1,108% (inactive)
22,COc1ccc(C(C#N)=C2C=CC(=NO)C=C2)cc1,137% (inactive)
23,CN(CC(=O)O)c1ccc(/C=C/c2ccnc3ccccc23)cc1,123% (inactive)

# System: OVCAR-4 ovarian
# Assay: as above
# Conditions: 10 µM
row,Compound,growth
1,Cc1cc(C)c(N2C(=O)CC(Sc3ccccc3N)C2=O)c(C)c1 (centres undefined),71.4% (inactive)
2,COc1cc(N)ccc1Nc1c2ccccc2nc2ccccc12,5.09% (active)
3,O=[N+]([O-])c1cc(S(=O)(=O)Nc2ccccc2)ccc1Cl,97% (inactive)
4,CCOC(=O)[C@]1(Br)CC[C@@]1(Br)C(=O)OCC,101% (inactive)
5,N#C/C(=C/N1C(=O)/C(=C/c2ccc([N+](=O)[O-])cc2)SC1=S)c1nc2ccccc2s1,104% (inactive)
6,Cn1ncc2cc3c(Nc4ccc(Cl)cc4)cccc3nc21,88.2% (inactive)
7,S=P(N1CC1)(N1CC1)N1CC1,116% (inactive) and 90.4% (inactive)
8,O=C1c2cccc3cc([N+](=O)[O-])cc(c23)C(=O)N1CCN1CCCC1,3.14% (active)
9,N#CC(=C1C=CC(=NO)C=C1)c1ccccc1,14.4% (inactive)
10,Cc1cc(N=C2C=CC(=[N+](C)C)C=C2)c(N)cc1N,82.3% (inactive)
11,CN(C)CCNc1cccc2sc3ccc(O)cc3c(=O)c12,52.8% (inactive)
12,O=C(NC(=S)Nc1ccccn1)c1ccccc1,62.7% (inactive)
13,Cn1c2nc3ccccc3c-2nc2ccccc21,89.5% (inactive) and 80.5% (inactive)
14,CCC(C)(c1ccc(O)c(C)c1)c1ccc(O)c(C)c1,91.9% (inactive)
15,O=Nc1ccc(Nc2ccccc2)cc1,57.3% (inactive)
16,O=c1[nH]cc(/C=N\Nc2ccccc2)c(=O)[nH]1,84.4% (inactive)
17,CN(C)c1ccc(/C=C/c2ccnc3ccccc23)cc1N,58.2% (inactive)
18,COc1cccc(C(c2cc3c(cc2O)OCO3)N2CCOCC2)c1OC (centres undefined),99.5% (inactive)
19,O=C1C=CC(=O)N1c1ccc(N2C(=O)C=CC2=O)cc1,101% (inactive)
20,CC(=O)O[C@H]1C(=O)[C@@]2(C)[C@H]([C@H](OC(=O)c3ccccc3)[C@]3(O)C[C@H](OC(=O)[C@H](O)[C@@H](NC(=O)c4ccccc4)c4ccccc4)C(C)=C1C3(C)C)[C@]1(OC(C)=O)CO[C@@H]1C[C@@H]2O,-13% (active) and 57.6% (inactive)
21,CCC(=O)Oc1ccc(/C=N/NC(N)=S)nc1,56.2% (inactive)
22,COc1ccc(C(C#N)=C2C=CC(=NO)C=C2)cc1,91.7% (inactive)
23,CN(CC(=O)O)c1ccc(/C=C/c2ccnc3ccccc23)cc1,86.2% (inactive)
